According to PubChem BioAssay AID1159580 (chemical genetic matrix, 2015):
Values joined by “and” are separate entries in the source; they are usually repeats but may differ in a detail not shown here. Identical values can stand only once. About 2,000 (36%) of roughly 5,500 compounds were called active. About 18% were inconclusive and are not listed. No stated cut-off is given here; in the data, active means normalized growth mostly below about 0.91 (no sharp cut-off); inconclusive means no clear call, values can overlap the other calls; inactive means mostly above about 0.92. Some of the results follow.

Experiment: chemical genetic growth profiling, strain panel (AID 1159580);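 further: tested at 20 µM; growth read once vehicle control cultures reached saturation at 30 °C; 1 = growth at the plate median or of vehicle wells; lower values mean less growth of the strain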
Conditions: growth OD

Measured: normalized growth

CC(C)NNC(=O)c1ccncc1
inactive: S. cerevisiae deletion strains, locus YJR043C, strain POL32, hits give low values 1.01 | S. cerevisiae deletion strains, locus YJR075W, strain HOC1, hits give low values 1 | S. cerevisiae deletion strains, locus YKL068W, hits give low values 1.02 | S. cerevisiae deletion strains, locus YKL085W, strain MDH1 (second series), hits give low values 1.03 | S. cerevisiae deletion strains, locus YKL085W, strain MDH1, hits give low values 1.03 | S. cerevisiae deletion strains, locus YKL160W, strain elf1, hits give low values 1.01 | S. cerevisiae deletion strains, locus YKL190W, strain CNB1, hits give low values 1 | S. cerevisiae deletion strains, locus YKR001C, strain vps1, hits give low values 1.02 | S. cerevisiae deletion strains, locus YKR026C, strain gcn3, hits give low values 0.997 | S. cerevisiae deletion strains, locus YKR091W, strain srl3, hits give low values 1.01 | S. cerevisiae deletion strains, locus YLL001W, strain dnm1, hits give low values 1 | S. cerevisiae deletion strains, locus YLL026W, hits give low values 1.01 | S. cerevisiae deletion strains, locus YLL041C, strain sdh2, hits give low values 1.01 | S. cerevisiae deletion strains, locus YLR027C, strain aat2, hits give low values 0.996 | S. cerevisiae deletion strains, locus YLR039C, strain RIC1, hits give low values 1.02 | S. cerevisiae deletion strains, locus YLR058C, strain SHM2, hits give low values 1.01 | S. cerevisiae deletion strains, locus YLR102C, strain apc9, hits give low values 1.01 | S. cerevisiae deletion strains, locus YLR221C, strain rsa3, hits give low values 1.02 | S. cerevisiae deletion strains, locus YLR258W, strain gsy2, hits give low values 1.02 | S. cerevisiae deletion strains, locus YLR262C, strain YPT6 (second series), hits give low values 1 | S. cerevisiae deletion strains, locus YLR262C, strain YPT6, hits give low values 1.02 | S. cerevisiae deletion strains, locus YLR268W, strain sec22, hits give low values 1.03 | S. cerevisiae deletion strains, locus YLR320W, strain mms22, hits give low values 1.01 | S. cerevisiae deletion strains, locus YLR330W, strain CHS5, hits give low values 1.01 | S. cerevisiae deletion strains, locus YLR342W, strain FKS1 (second series), hits give low values 1.01 | S. cerevisiae deletion strains, locus YLR342W, strain FKS1, hits give low values 0.986 | S. cerevisiae deletion strains, locus YLR357W, strain rsc2, hits give low values 1.01 | S. cerevisiae deletion strains, locus YLR370C, strain arc18, hits give low values 1.01 | S. cerevisiae deletion strains, locus YLR371W, strain rom2, hits give low values 1 | S. cerevisiae deletion strains, locus YLR384C, strain iki3, hits give low values 0.995 | S. cerevisiae deletion strains, locus YLR418C, strain cdc73, hits give low values 1.04 | S. cerevisiae deletion strains, locus YML016C, strain PPZ1, hits give low values 1 | S. cerevisiae deletion strains, locus YML032C, strain rad52, hits give low values 1.02 | S. cerevisiae deletion strains, locus YML120C, strain ndi1, hits give low values 0.999 | S. cerevisiae deletion strains, locus YML124C, strain tub3, hits give low values 1.01 | S. cerevisiae deletion strains, locus YMR058W, strain fet3, hits give low values 1.03 | S. cerevisiae deletion strains, locus YMR078C, strain ctf18, hits give low values 1.01 | S. cerevisiae deletion strains, locus YMR125W, strain sto1, hits give low values 1.02 | S. cerevisiae deletion strains, locus YMR129W, hits give low values 1.01 | S. cerevisiae deletion strains, locus YMR205C, strain PFK2, hits give low values 1 | S. cerevisiae deletion strains, locus YMR223W, strain ubp8, hits give low values 1.02 | S. cerevisiae deletion strains, locus YMR231W, strain pep5, hits give low values 1 | S. cerevisiae deletion strains, locus YMR263W, strain SAP30, hits give low values 1.01 | S. cerevisiae deletion strains, locus YMR307W, strain GAS1, hits give low values 1.05 and 1 | S. cerevisiae deletion strains, locus YNL067W, strain RPL9B, hits give low values 1.01 | S. cerevisiae deletion strains, locus YNL071W, strain lat1, hits give low values 1.03 | S. cerevisiae deletion strains, locus YNL128W, strain TEP1, hits give low values 1.01 | S. cerevisiae deletion strains, locus YNL153C, strain GIM3, hits give low values 1.01 | S. cerevisiae deletion strains, locus YNL175C, strain NOP13, hits give low values 0.994 | S. cerevisiae deletion strains, locus YNL197C, strain WHI3, hits give low values 0.989 | S. cerevisiae deletion strains, locus YNL209W, strain ssb2, hits give low values 1.03 | S. cerevisiae deletion strains, locus YNL224C, strain SQS1, hits give low values 1.02 | S. cerevisiae deletion strains, locus YNL233W, strain BNI4, hits give low values 1.01 | S. cerevisiae deletion strains, locus YNL248C, strain rpa49, hits give low values 1.01 | S. cerevisiae deletion strains, locus YNL250W, strain rad50, hits give low values 1.02 | S. cerevisiae deletion strains, locus YNL271C, strain bni1, hits give low values 1.02 | S. cerevisiae deletion strains, locus YNL298W, strain CLA4, hits give low values 1.01 | S. cerevisiae deletion strains, locus YNL307C, strain MCK1, hits give low values 1.02 | S. cerevisiae deletion strains, locus YNL322C, strain KRE1 (second series), hits give low values 1.01 | S. cerevisiae deletion strains, locus YNL322C, strain KRE1, hits give low values 1 and 0.981 | S. cerevisiae deletion strains, locus YNR049C, strain mso1, hits give low values 1.01 | S. cerevisiae deletion strains, locus YNR052C, strain pop2, hits give low values 1.02 | S. cerevisiae deletion strains, locus YOL006C, strain TOP1, hits give low values 1.04 | S. cerevisiae deletion strains, locus YOL012C, strain htz1 1.02 | S. cerevisiae deletion strains, locus YOL147C, strain pex11, hits give low values 1.01 | S. cerevisiae deletion strains, locus YOR001W, strain rrp6, hits give low values 0.998 | S. cerevisiae deletion strains, locus YOR061W, strain CKA2, hits give low values 1.01 | S. cerevisiae deletion strains, locus YOR069W, strain VPS5, hits give low values 1.01 | S. cerevisiae deletion strains, locus YOR070C, strain gyp1, hits give low values 1.01 | S. cerevisiae deletion strains, locus YOR080W, strain dia2, hits give low values 1.01 | S. cerevisiae deletion strains, locus YOR083W, strain WHI5 (second series), hits give low values 1.01 | S. cerevisiae deletion strains, locus YOR083W, strain WHI5, hits give low values 0.998 | S. cerevisiae deletion strains, locus YOR106W, strain vam3, hits give low values 1.02 | S. cerevisiae deletion strains, locus YOR136W, strain idh2, hits give low values 1.02 | S. cerevisiae deletion strains, locus YOR144C, strain elg1, hits give low values 1.01 | S. cerevisiae deletion strains, locus YOR184W, strain ser1, hits give low values 1.04 | S. cerevisiae deletion strains, locus YOR265W, strain rbl2, hits give low values 1.01 | S. cerevisiae deletion strains, locus YOR270C, strain vph1, hits give low values 1.06 | S. cerevisiae deletion strains, locus YOR290C, strain snf2, hits give low values 1.01 | S. cerevisiae deletion strains, locus YOR316C, strain cot1, hits give low values 1.02 | S. cerevisiae deletion strains, locus YPL051W, strain arl3, hits give low values 1.01 | S. cerevisiae deletion strains, locus YPL055C, strain LGE1, hits give low values 1.02 | S. cerevisiae deletion strains, locus YPL078C, strain atp4, hits give low values 1.01 | S. cerevisiae deletion strains, locus YPL106C, strain sse1, hits give low values 0.991 | S. cerevisiae deletion strains, locus YPL240C, strain hsp82, hits give low values 1.02 | S. cerevisiae deletion strains, locus YPL241C, strain CIN2, hits give low values 0.995 and 0.982 | S. cerevisiae deletion strains, locus YPR119W, strain clb2, hits give low values 1 | S. cerevisiae deletion strains, locus YPR141C, strain kar3, hits give low values 1.01 | S. cerevisiae deletion strains, locus YPR163C, strain tif3, hits give low values 1.02 | S. cerevisiae deletion strains, locus YPR167C, strain met16, hits give low values 1.02 | S. cerevisiae deletion strains, strain wtn01, hits give low values 1.02 | S. cerevisiae strains, strain wild type, hits give low values 1.01
